Experimental findings from PubChem BioAssay AID602252 (Broad Institute, 2012) are described below.

Screen size: about 300,000 compounds; about 2,700 (0.9%) were called active. Shown is part of a subset that was picked to be rich in actives. Unmarked numbers belong to inactive results.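 Rule for the calls: active = mean inhibition of at least 30% with at least half of replicates also reaching 30%; inconclusive = no clear call, values can overlap the other calls; inactive = the rest.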

This assay addresses Golgi-associated PDZ and coiled-coil motif-containing protein (Homo sapiens) (UniProt Q9HD26). The assay can be described thus: blockade of CAL PDZ-reporter peptide interaction – biochemical, fluorescence polarization, untagged CAL PDZ, HTS, primary screen (AID 602252).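 Note: 0% = DMSO neutral control and 100% = excess unlabeled competitor peptide PRC23.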 The settings on record: purified CAL PDZ, TMR-peptide fluorescence polarization, 1 h; at 24.9 µM; stronger effect = higher value.
Take `COc1ccccc1-n1nnnc1SCC(=O)NC(=O)Cc1ccccc1`: the inhibition is 0.182%.

Take `FC(F)(F)Oc1ccc(NC(=S)NCc2ccccc2)cc1`: the inhibition was 2.02%.

In the case of `CCCCNC(=O)C(C)N(CCN(C)C)C(=O)CCCN1C(=O)NC(c2ccc(Cl)cc2)C(C(=O)OCc2ccccc2)=C1C` (configuration not stated), the inhibition was -4.12%.

As to `COc1cc(OC)cc(-c2sc3ccc(OC)cc3c2-c2ccc3cc[nH]c3c2)c1`, the inhibition was -4.97%.

As to `CC1(C)CC(N2CCN(C(c3ccccc3)c3ccccc3)CC2)=CC(=[N+]2CCCCC2)C1`, the inhibition was 46.7% (active).

As to `Cc1csc(NC(=O)C2CCN(S(=O)(=O)c3ccccc3)CC2)n1`, the inhibition is 3.13%.

Regarding `O=C(O)CN1CCN(C(c2ccccc2)c2ccccc2)CC1`, the inhibition was 0.69%.

On to `CS(=O)(=O)c1sc(C(=O)NC(=S)Nc2ccc(OC(F)(F)F)cc2)c2c1C=CCC2`, for which the inhibition is 106% (active).

`c1ccc(-c2c[nH]c(-c3ccccc3)c2)cc1`: the inhibition was -3.72%.

With `O=C(Cc1ccc(NC(=O)C2CCCN(C(=O)CCc3ccccc3)C2)cc1)Nc1ccc(C(=O)N2CCOCC2)cc1` (configuration not stated), the inhibition was -8.09%.

On to `NC(=O)C1(N2CCCC2)CCN(Cc2ccccc2)CC1`, for which the inhibition was -1.05%.

For `Cc1cccc(OCc2nnc(SCc3nc4cc(C(F)(F)F)ccc4c(=O)[nH]3)o2)c1`, the inhibition is 1.6%.

On to `CC1CC(C)CN(C(=O)C2CC(=O)N(c3ccc(F)cc3)C2)C1` (configuration not stated), for which the inhibition was -2.8%.

As to `Cc1c([N+](=O)[O-])c(N)nn1C`, the inhibition was 46.7% (active).

Take `CN(c1ccccc1)S(=O)(=O)c1ccc(C(=O)N2CCN(c3ccccc3Cl)CC2)cc1`: the inhibition is -2.37%.

Turning to `O=C(NC(=S)Nc1ccc(NC(=O)c2cccs2)cc1)c1ccc([N+](=O)[O-])cc1`, the inhibition is -2.58%.

Consider `Cc1cc(C)cc(OCC(=O)Nc2ccc(N3CCOCC3)cc2N2CCOCC2)c1`, for which the inhibition is -3.82%.

Consider `CCCCNC(=O)C(C)N(CCN(C)C)C(=O)CCCCCN1C(=O)NC(c2ccc(Cl)cc2)C(C(=O)OCc2ccccc2)=C1C` (configuration not stated), for which the inhibition is -7.11%.

As for `CCN(CC(=O)Nc1cc(Cl)ccc1C)C(=O)CSCc1ccccc1`, the inhibition was -0.344%.

Consider `COc1ccc2[nH]c3c(c2c1)CCN1C(=O)C(CC(=O)NCc2cccc(C(F)(F)F)c2)C[C@H](C(=O)N2CCOCC2)[C@@]31C` (some centres not stated), for which the inhibition is -2.83%.

For `Cc1ccc(S(=O)(=O)NC[C@H]2O[C@@H](n3cnc4c(N)ncnc43)[C@H](O)[C@@H]2O)s1`, the inhibition is -0.852%.

`CCN(CC)S(=O)(=O)c1ccc(N2CCOCC2)c(NC(=O)C(C)Oc2ccc(F)cc2)c1` (configuration not stated): the inhibition is -9.92%.

On to `Nc1ncnc2c1ncn2[C@@H]1O[C@H](CNS(=O)(=O)c2ccc(-c3ccno3)s2)[C@@H](O)[C@H]1O`, for which the inhibition is -0.947%.

With `CCO[C@@H]1OC(C(=O)N2CCOCC2)=C[C@H](C)[C@H]1CCCO`, the inhibition was -0.99%.

In the case of `C/C=C/c1ccc(OCC(=O)NNC(=O)CN(C)S(=O)(=O)c2ccc(C)cc2)c(OC)c1`, the inhibition was -0.216%.

Turning to `CC1(C)CCSC(/C=C/c2ccccc2)=N1`, the inhibition is 76.1% (active).

`O=C(NCc1nnc(SCC(=O)N2CCCCCC2)o1)c1ccc(F)cc1`: the inhibition is -2.96%.

Regarding `O=C(CCC(=O)N1CCN(S(=O)(=O)c2ccc(Cl)cc2)CC1)NCc1cccc(C(F)(F)F)c1`, the inhibition is -4.29%.

In the case of `CCCCN1CC(CO)Oc2cccc(F)c2S1(=O)=O` (configuration not stated), the inhibition was -3.69%.

On to `Cc1oc2nc(SCC(=O)Nc3ccc(S(N)(=O)=O)cc3)nc(NC(=O)c3ccccc3)c2c1C`, for which the inhibition was 30.6% (active).

Consider `O=C1NC(c2ccc(-c3ccccc3[N+](=O)[O-])o2)C(C(=O)c2ccc(Cl)cc2)C(O)(C(F)(F)F)N1` (configuration not stated), for which the inhibition is -0.998%.

Turning to `CN(C)CCNC(=O)c1ccc(Cl)c2cc3ccccc3nc12`, the inhibition was -3.6%.

As for `CN1CCN(C(=O)c2ccc(-c3ccc(Br)cc3)o2)CC1`, the inhibition is -4.62%.

For the compound `O=C(Cn1c(-c2cscn2)nc2ccccc21)Nc1ccc(Cl)cc1`, the inhibition is -17.7%.

Take `Fc1ccc2cnc(-c3ccccc3)cc2c1`: the inhibition was -0.668%.

Turning to `O=Cc1ccc(Oc2cccc(C(F)(F)F)c2)nc1`, the inhibition was 2.04%.

Turning to `COCC(=O)N(C)[C@H]1C[C@H]2c3cc(Oc4ccccc4C)ccc3CCN2C(=O)[C@H]1[C@H](C)O`, the inhibition was -3.46%.

As for `CCOC(=O)c1ccc(NC(=S)Nc2cc(C)cc(C)n2)cc1`, the inhibition is -17%.

Regarding `C=CCn1c(COc2ccccc2F)nnc1SCC(=O)N1CC(=O)Nc2ccccc21`, the inhibition was 56% (active).

As to `COc1ccc(/C=C/C(=O)OCC(=O)N2CCN(S(=O)(=O)c3ccc(C)cc3C)CC2)cc1OC`, the inhibition was 6.76%.

For the compound `Cc1ccc2[nH]cc(CCNC(=O)c3ccc([N+](=O)[O-])cc3)c2c1`, the inhibition is -3.1%.

For `O=C(c1cccnc1)N(Cc1ccccc1)C(=O)c1cccnc1`, the inhibition was -4.97%.

For the compound `Cc1cc(C(F)(F)F)n2ncc(-c3ccccc3)c2n1`, the inhibition is 50.2% (active).

Regarding `Cc1ccc(S(=O)(=O)N2C[C@@H]3CCCC[C@@H]3[C@@H](C)[C@H]2c2cn(Cc3ccccc3)c3ccc(F)cc23)cc1`, the inhibition was -5.03%.

Take `O=C1c2oc3ccc(Br)cc3c(=O)c2C(c2cccc(F)c2)N1CCO` (configuration not stated): the inhibition was 3.36%.

As to `CC(Oc1ccc2c(-c3ccccc3)cc(=O)oc2c1)C(=O)NC(Cc1c[nH]c2ccccc12)C(=O)O` (configuration not stated), the inhibition is 1.66%.

As for `O=C1NCC(c2ccccc2)(c2ccccc2)C(=O)N1`, the inhibition is 41.9% (active).

Turning to `CC(=O)c1c(C)[nH]c(C(=O)OCC(=O)NCCC(C)C)c1C`, the inhibition is 66.4% (active).

With `C=CC[C@@H](Cc1ccc(F)cc1)C(=O)OC[C@H]1CCCN1C(=O)[C@H](CC=C)CC(=O)N(CCO)Cc1ccccc1`, the inhibition was -2.32%.

Regarding `C=CCNC(=S)N/N=C/c1ccc(OCc2ccccc2)cc1`, the inhibition is 51.2% (active).

With `CC1CCCCC1NCC(=O)Nc1ccccc1C(=O)Nc1ccccc1` (configuration not stated), the inhibition was -1.41%.

In the case of `O=C(NCCN1CCOC1=O)C1CCC(=O)N(CCc2ccc(Cl)cc2)C1` (configuration not stated), the inhibition was -3.91%.

Turning to `O=C(c1cccc(S(=O)(=O)N2CCCCCC2)c1)N1CCN(Cc2ccccc2)CC1`, the inhibition was -6.1%.

Consider `C=CCC[C@@H](Cc1ccc(F)cc1)C(=O)OC[C@@H](C)NC(=O)[C@H](CC=C)CC(=O)N(CCO)Cc1ccccc1`, for which the inhibition was 3.24%.

With `CCOC(=O)c1sc2nc(C)[nH]c(=O)c2c1C`, the inhibition is -5.61%.

Regarding `CN(Cc1ccccn1)Cc1nc(-c2ccc(Cl)cc2)no1`, the inhibition was -1.29%.

With `CCOC(=O)C(C)n1cnc2sc(C)c(C)c2c1=O` (configuration not stated), the inhibition was -4.48%.

Consider `Cc1cccc(C=CC(=O)c2ccc(Cl)cc2)c1`, for which the inhibition is -5.84%.

As for `O=c1c(Cl)c(NC2CC2)cnn1-c1ccccc1`, the inhibition was -0.978%.

For `CCOc1ccc(C(=O)NCC(=O)N2CCCCCCC2)cc1OCC`, the inhibition was 2.87%.

For the compound `Cc1cc(C)c2c(-n3cccc3)c(C(=O)NNS(=O)(=O)c3ccc(F)cc3)sc2n1`, the inhibition was 44.4% (active).

With `O=C(N[C@H]1C/C=C\C(c2ccc(F)cc2)N(Cc2ccccc2)C(=O)C1)OCC1c2ccccc2-c2ccccc21` (some centres not stated), the inhibition was -2.32%.

Take `COc1ccc(N=Cc2c(O)[nH]c3ccccc23)cc1OC`: the inhibition was 0.564%.

Consider `O=c1ccnc(Nc2ccc(Cl)cc2)[nH]1`, for which the inhibition is -6.21%.

On to `CCOc1ccc(S(=O)(=O)N2CCN(C(=O)c3oc4ccccc4c3C)CC2)cc1`, for which the inhibition was 2.11%.

Turning to `CC(CN1CCOCC1)OC(=O)c1ccc(Cl)cc1Cl` (configuration not stated), the inhibition is -2.34%.

With `COc1ccc(/C=C2\SC(=N)N(c3ccc(F)cc3)C2=O)cc1`, the inhibition is -1.62%.

As to `OC(CNCc1ccc2c(c1)OCO2)COc1ccccc1` (configuration not stated), the inhibition was -0.826%.

On to `O=C(Nc1c(Br)cc2c(c1Br)Cc1ccccc1-2)C(F)(F)F`, for which the inhibition was -4.34%.

Regarding `CC(C)(C)c1nnc2sc(SCC(O)=C(C#N)c3nc4ccccc4[nH]3)nn2c1=O`, the inhibition is 43.7% (active).

As for `COc1ccccc1N1CCN(/N=C/c2ccc(O)cc2O)CC1`, the inhibition is 77.6% (active).

Turning to `CCc1cccc(C)c1NC(=O)COC(=O)CC1CCCC1`, the inhibition is 31.1% (active).

Take `COc1ccc(Cc2nnc(NC(=O)c3ccc(OC)cc3OC)s2)cc1`: the inhibition is -2.81%.

`COc1ccc(N=C2C=CC(=O)O2)cc1`: the inhibition is -18.5%.

Regarding `CCOCc1nnc(NC(=O)CCS(=O)(=O)Cc2ccccc2)s1`, the inhibition is -2.55%.

Take `CC[C@@H]1CCCCc2ccccc2[C@@H](C(=O)C[C@H](O)CC(C)=O)OC1=O`: the inhibition was 1.2%.

Regarding `COc1ccc(CC(=O)Nc2nc(-c3ccc(F)c(F)c3)cs2)cc1OC`, the inhibition was -3.84%.

Regarding `Cc1c(NC(=O)CN(C)CC(=O)Nc2ccc(F)c(F)c2F)c(=O)n(-c2ccccc2)n1C`, the inhibition is -3.99%.

Turning to `CCOc1nc(OCC)nc(-n2cc(-c3ccccc3)nn2)n1`, the inhibition is 145% (active).

Turning to `CCCCNc1c(-c2ccc(OC)c(Sc3ccc(OC)cc3)c2)nc2ccc(Cl)cn12`, the inhibition is 0.771%.

`COc1ccccc1C(CNC(=O)c1ccc(C)c(S(=O)(=O)N2CCCCC2)c1)N(C)C` (configuration not stated): the inhibition was -4.72%.

Consider `Cc1ccc(NC(=O)c2cccc(S(=O)(=O)N3CCCc4ccccc43)c2)nc1`, for which the inhibition is 44.8% (active).

Take `CCc1cc(C(=O)Nc2nnc(C3CC3)s2)sc1C`: the inhibition is -1.8%.

Regarding `O=C(N/N=C1\CCSC1)c1cc(Cl)ccc1O`, the inhibition is 39.8% (active).

As to `CCc1ccccc1NC(=O)c1ccc2c(c1)CCN2S(C)(=O)=O`, the inhibition is 40% (active).

Turning to `CCN1C[C@@H]2[C@@H]3C(=O)N(C)C(=O)[C@@H]3[C@](C)(C1=O)N2C(=O)c1ccccc1`, the inhibition was -2.56%.

As to `CCOC(=O)c1c(NC(=S)NC)sc2c1CCCC2`, the inhibition is 2.4%.

Take `CC(C)OC(=O)c1ccc(NCc2cc(O)ccc2O)cc1Cl`: the inhibition is 0.191%.

Consider `Cn1cncc1C#Cc1c(-c2ccsc2)sc2ccccc12`, for which the inhibition was -4.14%.

On to `Nn1c(Cc2cccc3ccccc23)nnc1SCC(=O)N1CC(=O)Nc2ccccc21`, for which the inhibition is 1.45%.

On to `COc1cccc2c1C(=O)c1c(O)c3c(c(O)c1C2=O)CC(O)(C(C)=NNC(=O)c1ccc(Cl)c(Cl)c1)CC3OC1CC(N)C(O)C(C)O1` (configuration not stated), for which the inhibition is -11.4%.

For the compound `O=C(CCc1ccc(S(=O)(=O)N2CCOCC2)cc1)NN=C1CCCCCCC1`, the inhibition was -3.33%.
